AID inhibitor – Primary qHTS assay for inhibitors of Activation Induced Cytidine Deaminase (AID): AID signal. AID deamination FRET fluorescence, UDG-coupled, 4 h. Potency, µM (titrated, usually from 115 µM), most hits filed as inhibitors. 0.32% of 91,000 active. Single-stranded DNA cytosine deaminase (Homo sapiens), Q9GZX7; also: nearly all actives have a fitted effect of over 25% in size
Target sequence (Q9GZX7 whole entry, looked up): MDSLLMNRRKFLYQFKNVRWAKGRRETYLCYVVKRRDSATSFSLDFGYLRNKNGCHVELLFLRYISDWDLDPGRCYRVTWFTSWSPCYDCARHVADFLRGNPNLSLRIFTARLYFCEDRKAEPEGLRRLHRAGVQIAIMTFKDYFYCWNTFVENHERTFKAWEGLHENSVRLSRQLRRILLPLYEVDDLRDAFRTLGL
UDG counter – Primary qHTS assay for inhibitors of Activation Induced Cytidine Deaminase (AID): UDG Counterscreen signal; Uracil-DNA glycosylase; FRET deamination/UDG coupled assay, UDG read, 4 h; Potency, µM (highest dose often 115 µM), usual class: inhibitors; 0.14% of 91,000 active; also: nearly all actives have a fitted effect of over 65% in size
DRV1 agonist – qHTS for Agonists of Human Resolvin D1 Receptor DRV1. CHO-K1 GPR32 beta-arrestin PathHunter luminescence, 90 min; zero percent set by DMSO-only wells. activation, % at 76.9 µM. 2.5% of 48,000 active;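 active = activation of at least 60% and not above a set upper limit, about 1 call in 100 departs from these limits; inconclusive = activation of 40% to 60%, or above that upper limit; inactive = activation under 40%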
Target sequence (O75388 whole entry, looked up): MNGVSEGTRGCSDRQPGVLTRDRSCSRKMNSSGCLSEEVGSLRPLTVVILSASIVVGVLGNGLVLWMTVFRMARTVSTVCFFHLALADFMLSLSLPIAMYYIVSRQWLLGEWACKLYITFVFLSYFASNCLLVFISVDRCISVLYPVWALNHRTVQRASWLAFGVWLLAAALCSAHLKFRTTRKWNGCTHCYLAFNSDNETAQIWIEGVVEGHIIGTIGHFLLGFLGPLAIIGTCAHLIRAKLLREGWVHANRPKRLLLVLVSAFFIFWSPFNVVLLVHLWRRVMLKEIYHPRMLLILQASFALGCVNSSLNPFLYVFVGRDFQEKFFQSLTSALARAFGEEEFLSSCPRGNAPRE
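Luminescent readout of beta-Gal complementation quantifies ligand-induced beta-arrestin association with GPR32 in CHO-K1 cells; 90 min compound incubation at 37 °C, detection 1 h at room temperature.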
Hits are given with their value; - = inactive; ? = inconclusive; . = not tested or not shown. The full list was thinned out, with hits kept by preference. Unless noted, calls follow the shape of the dose curve; as a rule, active = well fitted curve in the direction sought with a large enough effect; inconclusive = small, poorly fitted or top-dose-only effect, or another doubt; inactive = no such curve, though single readings can be large; an effect the other way counts as inactive or inconclusive.

SMILES	AID inhibitor	UDG counter	DRV1 agonist
Cc1nc2sc(C(N)=O)c(N)c2c(-c2ccc(Br)cc2)c1C(=O)Nc1ccc(Cl)cc1	-	-	88
CCSc1nn(C(C)C)c2nc3c(c(=O)n12)C(C)(CC)Cc1ccccc1-3 (configuration not stated)	-	-	.
Cc1nc(-c2ccc(S(=O)(=O)Nc3ccc(OC(F)(F)F)cc3)cc2)co1	-	-	114
COc1ccccc1NC(=O)c1sc2nc3c(cc2c1N)CCCCCC3	-	-	-
COc1ccc(NS(=O)(=O)c2ccc3nc(-c4ccccc4)[nH]c3c2)cc1	-	-	116
COc1ccc(CNC(=O)CN(C)S(=O)(=O)c2ccc3[nH]c4c(c3c2)CCCC4)cc1	-	-	-
CC(=O)c1cccc(NC(=O)CN2C=NS(=O)(=O)c3ccc(C)cc32)c1	?	-	-
Cc1ccccc1C(=O)NC(C)c1nc(-c2ccccc2Cl)no1 (configuration not stated)	-	-	.
Fc1ccc(Nc2nc(SCc3ccc(Cl)cc3)nc3ccccc23)cc1	-	-	-
COc1ccc2cc3cc(C(=O)Nc4cc(C)c(Cl)cc4OC)oc3nc2c1	-	-	-
COc1ccc(-c2nc(SCC(=O)Nc3ccc(Br)cc3C)n[nH]2)cc1	-	-	.
CC(=O)c1ccc(/C=C/C(=O)O)o1	-	-	.
COC(=O)CNC(=O)c1ccc(COC(C)=O)cc1	-	-	.
Cc1ccn2c(=O)cc(CSc3ccc4ccccc4n3)nc2c1	-	-	.
Cc1ccc(CNC(=O)c2cc3c(s2)-c2ccc(Cl)cc2SC3)cc1	-	-	105.9
Cc1ccc(C)c(NC(=O)C2CCN(S(=O)(=O)c3cccs3)CC2)c1	-	-	.
CC(C)CN(C(=O)CN1c2ccccc2CC1C)c1c(N)n(Cc2ccccc2)c(=O)[nH]c1=O (configuration not stated)	-	-	.
COc1ccccc1NC(=O)CSc1nnc(N)s1	-	-	-
O=C(Nc1ccc(F)cc1)Nc1ccc2snnc2c1	-	-	-
O=C(CSc1nccn1-c1cccc(Cl)c1)Nc1cccc(C(F)(F)F)c1	32µM	-	-
Cn1nc(C(=O)OCCOc2ccccc2F)c2ccccc2c1=O	-	-	.
O=C(Nc1ccc(OC(F)(F)F)cc1)C1CCN(S(=O)(=O)c2cccs2)CC1	-	?	?
O=S(=O)(NCc1ccccc1)c1ccc2[nH]c3c(c2c1)CCCCC3	-	-	-
O=C(Nc1c(Cl)cccc1Cl)c1cc(-c2ccc3c(c2)OCO3)on1	-	-	-
CN(C)c1ccc(NC(=O)c2ccc(C(C)(C)C)cc2)cc1	-	-	.
SMILES	AID inhibitor	UDG counter	DRV1 agonist
CCCC(=O)n1nc(NCc2ccccc2)nc1NCc1ccccc1	-	-	.
COc1cccc(C(=O)/C(C#N)=C\c2ccccc2OC(F)F)c1	-	-	.
Cc1cccc(CNC(=O)c2ccc(-c3nc(CS(=O)(=O)c4ccccc4)c(C)o3)cc2)c1	?	-	79.5
Cc1cccc2sc(N3CCN(C(=O)c4ccco4)CC3)nc12	-	-	-
COc1ccc(CCN2CCC(CNC(=O)c3cnn(-c4cccc(Cl)c4)c3C3CCN(C(=O)OC(C)(C)C)CC3)CC2)cc1	35.5µM	-	-
O=C(c1ccc2c(Cl)c3c(nc2c1)CCCC3)N1CCN(c2ccc(Cl)cc2)CC1	-	-	-
O=C(CN1C=NS(=O)(=O)c2ccc(C(F)(F)F)cc21)Nc1cccc(C(F)(F)F)c1	-	-	99
CC(C)COc1ccc(C(=O)Nc2onc3c2CCCC3)cc1	-	-	114.2
CCCCc1ccc(NC(=O)CC2CCCCC2)cc1	-	-	.
O=C(CSc1nc2ccccc2s1)Nc1cccc(C(F)(F)F)c1	-	-	.
Nc1c(C(=O)Nc2ccccc2F)sc2nc3c(cc12)CCCCCC3	-	-	72
CC(=O)N1CCc2c(sc3nc(SCC(C)C)n(-c4ccc(F)c(Cl)c4)c(=O)c23)C1	-	-	-
CCOc1c(Br)cc(C(=O)Oc2cccc(F)c2)cc1OC	-	-	.
Cc1oc(-c2ccc(C(=O)NCc3ccccc3)cc2)nc1CS(=O)(=O)c1ccccc1	-	-	?
COc1cccc(CNC(=O)CC(c2ccc(C)cc2)N2Cc3ccccc3C2=O)c1 (configuration not stated)	?	-	-
Cc1c(Cl)ccc2sc(N3CCN(C(=O)C4CC4)CC3)nc12	?	?	76
Cc1nc(-c2ccc(S(=O)(=O)Nc3cc(Cl)ccc3C)cc2)co1	-	-	82
Clc1ccc(-c2cn3cc(Cc4ccccc4)sc3n2)cc1	-	-	-
Cc1ccsc1/C=C(/C#N)C(=O)NC1CCCCC1C (configuration not stated)	-	-	.
O=C(c1ccc2c(Cl)c3c(nc2c1)CCCC3)N1CCN(c2cccc(C(F)(F)F)c2)CC1	-	-	-
CCCCn1nnnc1CSc1nnc(-c2ccc(OC)cc2)n1-c1ccc(C)cc1	-	-	.
O=S(=O)(NCc1ccc(Cl)cc1)c1ccc2[nH]c3c(c2c1)CCCC3	-	-	77
CCc1ccc(CNC(=O)c2ccc(-c3nc(CS(=O)(=O)c4ccccc4)c(C)o3)cc2)cc1	-	-	84.3
Cc1cc(C(=O)N2CCN(S(=O)(=O)c3ccccc3Cl)CC2)c(C)n1Cc1cccs1	?	-	.
CS(=O)(=O)c1ccc(C(=O)OCc2c(F)c(F)c(F)c(F)c2F)cc1	-	-	.
SMILES	AID inhibitor	UDG counter	DRV1 agonist
CC(C(=O)NCc1ccco1)n1cnc2c1c(=O)n(C)c(=O)n2C (configuration not stated)	-	-	.
Cc1cc(C(c2ccccc2F)N2CCCCC2)c(NC(=O)c2ccco2)s1 (configuration not stated)	-	-	.
COc1ccc(Cc2nnc3n2N(C(C)=O)C(c2ccc(Cl)c(Cl)c2)=C(C(C)=O)S3)cc1	-	-	.
COc1ccccc1Cc1nc2ccccc2nc1SCC(=O)N1CCCCC1	?	89.1µM	-
Cc1cc(C)n2nc(SCC(=O)Nc3cccc(C(F)(F)F)c3)nc2n1	-	-	61
COc1cc(C(c2c(C)[nH][nH]c2=O)c2c(C)[nH][nH]c2=O)ccc1OC(=O)c1ccccc1OC	?	-	-
COc1ccc(CNC(=O)c2ccc(-c3nc(CS(=O)c4ccc(C)cc4)c(C)o3)cc2)cc1 (configuration not stated)	?	89.1µM	69.7
COc1ccccc1-c1nc(SCc2cc(=O)n3c4c(sc3n2)CCCC4)n[nH]1	-	-	.
NC(N)=N/N=C/C=C/c1ccccc1	-	-	.
COc1cccc(-n2c(SCC(=O)Nc3cccc(C)c3)nc3c([nH]c4ccccc43)c2=O)c1	12.6µM	-	-
O=C(CSc1nc2cc3ccccc3cc2[nH]1)Nc1cccc(C(F)(F)F)c1	-	-	94
Cc1cccc(OCC(=O)Nc2cc(-c3nn(C)c(=O)c4ccccc34)ccc2N2CCOCC2)c1	?	89µM	.
CCOc1ccc(NC(=O)Cn2c(=O)cc(C)c3c(C)nn(C)c32)cc1	-	-	-
Cc1ccc(NS(=O)(=O)c2ccc(-c3coc(C)n3)cc2)c(Cl)c1	-	-	.
O=C(Nc1oc2ccccc2c(=O)c1-c1ccc(F)cc1)c1ccc([N+](=O)[O-])cc1	-	-	.
CC(=O)c1cccc(NC(=O)c2oc3c(c2C)-c2nn(Cc4ccc(Cl)cc4)cc2CC3)c1	?	?	-
